Here are results for 7 compounds from PubChem BioAssay (EPA / NIEHS).

Assay [1] addresses human Retinoid X Receptor beta (RXRb), RXRB (gene 6257) (UniProt P28702). Description: ATG_RXRb_TRANS: Attagene TRANS-FACTORIAL HepG2 Assay for human Retinoid X Receptor beta (RXRb) (AID 2283013; active = hit-call score of the fitted dose curve at least 0.9, where 1 is the maximum). Summed up:
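HepG2 cells transiently transfected with multiplexed reporter units driven by GAL4-UAS and exogenous chimeric NR-Gal4 proteins; treated 24 h. Reporter mRNA measured by RT-PCR, 6-FAM labelling and capillary electrophoresis; gain-of-signal fitted versus DMSO baseline.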

Assay [2] addresses human Thyroid Receptor alpha (THRa1), THRA (gene 7067) (UniProt P10827). Description: ATG_THRa1_TRANS: Attagene TRANS-FACTORIAL HepG2 Assay for human Thyroid Receptor alpha (THRa1) (AID 2283014; active = hit-call score of the fitted dose curve at least 0.9, where 1 is the maximum). Summed up:
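HepG2 cells transiently transfected with multiplexed GAL4-UAS reporter units for exogenous chimeric THRa1-Gal4; reporter mRNA measured 24 h after dosing by RT-PCR, 6-FAM labelling, HpaI digestion and capillary electrophoresis. Gain-of-signal fitted versus DMSO baseline.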

Read-out in assay [3]: E-selectin (Homo sapiens) (UniProt P16581)
Description: BSK_3C_Eselectin: BioMAP Diversity Plus: 3C Assay for Eselectin Biomarker Activity (AID 2283015).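 Also: cell surface E-selectin protein quantified by ELISA 24 h after dosing.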 To be noted: primary human endothelial cells (HUVEC); actives raise or lower the signal. Summed up: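 Primary human umbilical vein endothelial cells (3C system) were dosed with chemical and cell-surface E-selectin measured by ELISA 24 h later. Bidirectional curve fitting used DMSO as negative control and baseline.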

Read-out in assay [4]: Interleukin-1 alpha (IL1a), IL1A (gene 3552)
Description: BSK_BE3C_IL1a: BioMAP Diversity Plus: BE3C Assay for Interleukin-1 alpha (IL1a) Biomarker Activity (AID 2283016). Conditions: primary human bronchial epithelial cells; actives raise or lower the signal. Summed up:
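Human primary bronchial epithelial cells (BE3C system) were dosed with compound and IL-1a measured by ELISA 24 h later. Activity was fitted bidirectionally against DMSO baseline; cytotoxicity was tracked in parallel cultures by SRB total-protein staining.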

Read-out in assay [5]: Monocyte Chemoattractant Protein-1 (MCP1), CCL2 (gene 6347)
Description: BSK_4H_MCP1: BioMAP Diversity Plus: 4H Assay for Monocyte Chemoattractant Protein-1 (MCP1) Biomarker Activity (AID 2283018). Conditions: primary human endothelial cells (HUVEC); actives raise or lower the signal. Summed up: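 Human umbilical vein endothelial cells (4H system) dosed with chemical; MCP-1 measured by ELISA 24 h after dosing. Bidirectional curve fitting against DMSO negative control as baseline; parallel SRB total-protein staining tracks overt cytotoxicity.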

Read-out in assay [6]: Human Leukocyte Antigen - DR isotype (HLADR), HLA-DRA (gene 3122)
Description: BSK_3C_HLADR: BioMAP Diversity Plus: 3C Assay for Human Leukocyte Antigen - DR isotype (HLADR) Biomarker Activity (AID 2283019).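 As to outcome: ELISA of cell-surface HLA-DR on HUVEC 24 h after dosing.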 Conditions: primary human endothelial cells (HUVEC); actives raise or lower the signal. Summed up:
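Primary human umbilical vein endothelial cells (3C system) were dosed with compound and cell-surface HLA-DR was quantified by ELISA at 24 h. Activity was fitted bidirectionally against DMSO as negative control and baseline.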

Read-out in assay [7]: Interleukin-8 (IL8), CXCL8 (gene 3576)
Description: BSK_3C_IL8: BioMAP Diversity Plus: 3C Assay for Interleukin-8 (IL8) Biomarker Activity (AID 2283020). To be noted: primary human endothelial cells (HUVEC); actives raise or lower the signal. Summed up:
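Primary human umbilical vein endothelial cells (3C system) were exposed to test chemical for 24 h, then IL-8 was quantified by ELISA. Responses were fitted bidirectionally against DMSO vehicle as baseline.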

Read-out in assay [8]: Monokine induced gamma interferon (MIG), CXCL9 (gene 4283)
Description: BSK_3C_MIG: BioMAP Diversity Plus: 3C Assay for Monokine induced gamma interferon (MIG) Biomarker Activity (AID 2283021). Conditions: primary human endothelial cells (HUVEC); actives raise or lower the signal. Summed up:
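Primary human umbilical vein endothelial cells in the 3C system were exposed to chemical for 24 h, after which MIG was quantified by ELISA. Activity was fitted bidirectionally against DMSO as negative control and baseline.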

Assay [9] is described as follows: BSK_3C_SRB: Viability Assessment in the BioMAP Diversity Plus: 3C Assay (AID 2283023).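 Also: fitted both ways against DMSO so a hit may be signal rise or drop.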 Conditions: primary human endothelial cells (HUVEC). Summed up:
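Primary human umbilical vein endothelial cells in the 3C system were read 24 h after compound dosing. Total protein was stained with 0.1% sulforhodamine B after 10% TCA fixation and read at 560 nm, with bidirectional fitting against DMSO as baseline.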

Read-out in assay [10]: Matrix Metallopeptidase 1 (MMP1), MMP1 (gene 4312)
Description: BSK_BE3C_MMP1: BioMAP Diversity Plus: BE3C Assay for Matrix Metallopeptidase 1 (MMP1) Biomarker Activity (AID 2283024). To be noted: primary human bronchial epithelial cells; actives raise or lower the signal. Summed up:
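Primary human bronchial epithelial cells were dosed with test chemicals, and MMP1 levels were measured by ELISA 24 h later. Data were fitted bidirectionally against DMSO as the negative control and activity baseline.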

The nature of assay [11]: BSK_3C_Vis: BioMAP Diversity Plus: 3C Assay for Morphology Visualization (AID 2283025).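 Also: fitted both ways so gain or loss versus DMSO counts.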 To be noted: primary human endothelial cells (HUVEC). Summed up:
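Human umbilical vein endothelial cells in the 3C system were imaged by light microscopy 24 h after chemical dosing to record cell morphology. Activity was fitted bidirectionally against DMSO as negative control and baseline; the endpoint serves as a background control.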

Read-out in assay [12]: Pselectin, SELP (gene 6403)
Description: BSK_4H_Pselectin: BioMAP Diversity Plus: 4H Assay for Pselectin Biomarker Activity (AID 2283026). Conditions: primary human endothelial cells (HUVEC); actives raise or lower the signal. Summed up:
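Primary human umbilical vein endothelial cells were exposed to test chemical for 24 h, then cell-surface P-selectin was quantified by ELISA. Activity was fitted bidirectionally against DMSO as negative control and baseline.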

A short description of assay [13]: BSK_4H_SRB: Viability Assessment in the BioMAP Diversity Plus: 4H Assay (AID 2283027).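 Also: cells exposed to compound for 24 h before staining.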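 As to AC50: curves fitted both ways versus DMSO so AC50 may be loss or gain.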 Conditions: primary human endothelial cells (HUVEC). Summed up:
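Human umbilical vein endothelial cells were dosed with chemical and, after 24 h, fixed with 10% TCA, stained with 0.1% sulforhodamine B, and read at 560 nm to give total protein as a cytotoxicity measure. Bidirectional fitting relative to DMSO control.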

A short description of assay [14]: BSK_BE3C_SRB: Viability Assessment in the BioMAP Diversity Plus: BE3C Assay (AID 2283028). To be noted: primary human bronchial epithelial cells. Summed up:
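Human primary bronchial epithelial cells were exposed to test chemicals for 24 h. Total protein in parallel cultures was then measured by staining with 0.1% sulforhodamine B after 10% TCA fixation, with absorbance read at 560 nm. Activity was fitted bidirectionally against DMSO.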

Read-out in assay [15]: Thrombomodulin, THBD (gene 7056)
Description: BSK_3C_Thrombomodulin: BioMAP Diversity Plus: 3C Assay for Thrombomodulin Biomarker Activity (AID 2283029). Conditions: primary human endothelial cells (HUVEC); actives raise or lower the signal. Summed up:
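Primary human umbilical vein endothelial cells (3C system) were exposed to chemical for 24 h, then thrombomodulin levels were measured by ELISA. Activity was fitted bidirectionally against the DMSO negative control as baseline.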

Read-out in assay [16]: Urokinase-type plasminogen activator receptor (uPAR), PLAUR (gene 5329)
Description: BSK_4H_uPAR: BioMAP Diversity Plus: 4H Assay for Urokinase-type plasminogen activator receptor (uPAR) Biomarker Activity (AID 2283030). Conditions: primary human endothelial cells (HUVEC); actives raise or lower the signal. Summed up:
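Primary human umbilical vein endothelial cells were exposed to chemical for 24 h before cell-surface uPAR was quantified by ELISA. Activity was fitted bidirectionally against the DMSO negative control baseline.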

The target in assay [17] is Retinoic acid receptor RXR-alpha (Homo sapiens) (UniProt P19793). Description: ATG_RXRa_TRANS: Attagene TRANS-FACTORIAL HepG2 Assay for human Retinoid X Receptor alpha (RXRa) (AID 2283012; active = hit-call score of the fitted dose curve at least 0.9, where 1 is the maximum). Summed up: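 HepG2 cells transiently transfected with multiplexed GAL4-UAS reporter units and chimeric NR-GAL4 fusions, dosed 24 h. Reporter mRNA measured by RT-PCR, FAM labelling, HpaI digestion and capillary electrophoresis; gain-of-signal fitted relative to DMSO baseline.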

The target in assay [18] is human Vitamin D Receptor (VDR), VDR (gene 7421) (UniProt P11473). Description: ATG_VDR_TRANS: Attagene TRANS-FACTORIAL HepG2 Assay for human Vitamin D Receptor (VDR) (AID 2283022; active = hit-call score of the fitted dose curve at least 0.9, where 1 is the maximum). Summed up: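 HepG2 cells were transiently transfected with multiple GAL4-UAS reporter units, so signal reflects exogenous chimeric receptor-Gal4 activity. After 24 h compound exposure, reporter mRNA was measured by RT-PCR, fluorescent labelling and capillary electrophoresis, fitted for gain of signal versus DMSO.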

Read-out in assay [19]: Monocyte Chemoattractant Protein-1 (MCP1), CCL2 (gene 6347)
Description: BSK_3C_MCP1: BioMAP Diversity Plus: 3C Assay for Monocyte Chemoattractant Protein-1 (MCP1) Biomarker Activity (AID 2283017). Conditions: primary human endothelial cells (HUVEC); actives raise or lower the signal. Summed up:
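Primary human umbilical vein endothelial cells (3C system) were exposed to test chemical for 24 h, after which MCP-1 was quantified by ELISA. Activity was fitted bidirectionally against DMSO as negative control and baseline.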

Records with an inconclusive call do not appear. Activity calls are given as the source filed them. The calls were made as follows, unless noted: active = hit-call score of the fitted dose curve at least 0.9, where 1 is the maximum; inactive = score below 0.9.

Sequence of E-selectin (Homo sapiens) (P16581 whole entry, looked up): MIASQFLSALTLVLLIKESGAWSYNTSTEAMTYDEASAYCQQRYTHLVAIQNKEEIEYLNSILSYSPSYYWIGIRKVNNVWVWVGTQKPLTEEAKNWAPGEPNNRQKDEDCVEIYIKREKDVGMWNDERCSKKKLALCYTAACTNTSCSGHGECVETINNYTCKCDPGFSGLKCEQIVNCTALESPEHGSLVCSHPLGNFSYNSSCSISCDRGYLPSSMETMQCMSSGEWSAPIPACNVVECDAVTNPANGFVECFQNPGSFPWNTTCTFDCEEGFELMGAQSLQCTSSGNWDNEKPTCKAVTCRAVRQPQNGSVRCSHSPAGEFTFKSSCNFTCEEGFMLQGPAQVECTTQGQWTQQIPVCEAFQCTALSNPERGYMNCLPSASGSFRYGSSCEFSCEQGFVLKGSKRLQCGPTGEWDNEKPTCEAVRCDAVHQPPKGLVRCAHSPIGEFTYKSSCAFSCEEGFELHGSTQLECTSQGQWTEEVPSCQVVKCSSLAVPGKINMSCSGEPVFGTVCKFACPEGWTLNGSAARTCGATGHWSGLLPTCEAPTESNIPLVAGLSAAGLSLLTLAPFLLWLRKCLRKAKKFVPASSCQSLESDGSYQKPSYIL
Sequence of human Retinoid X Receptor beta (RXRb), RXRB (gene 6257) (P28702 whole entry, looked up, the tested form may be a part): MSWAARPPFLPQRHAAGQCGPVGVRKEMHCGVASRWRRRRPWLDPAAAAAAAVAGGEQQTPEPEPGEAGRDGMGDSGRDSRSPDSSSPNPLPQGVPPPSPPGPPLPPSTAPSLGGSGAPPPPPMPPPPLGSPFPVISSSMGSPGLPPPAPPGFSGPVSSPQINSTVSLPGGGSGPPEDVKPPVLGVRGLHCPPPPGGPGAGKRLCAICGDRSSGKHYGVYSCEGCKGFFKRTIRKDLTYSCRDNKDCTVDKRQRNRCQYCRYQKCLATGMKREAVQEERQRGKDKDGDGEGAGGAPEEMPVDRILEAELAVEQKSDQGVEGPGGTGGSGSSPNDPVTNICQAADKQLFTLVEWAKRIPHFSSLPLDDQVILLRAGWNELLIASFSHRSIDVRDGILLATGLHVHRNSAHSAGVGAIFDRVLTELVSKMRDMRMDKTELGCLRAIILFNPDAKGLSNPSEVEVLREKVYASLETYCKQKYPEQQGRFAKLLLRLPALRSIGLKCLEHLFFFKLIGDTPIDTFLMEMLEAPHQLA
Sequence of human Thyroid Receptor alpha (THRa1), THRA (gene 7067) (P10827 whole entry, looked up, the tested form may be a part): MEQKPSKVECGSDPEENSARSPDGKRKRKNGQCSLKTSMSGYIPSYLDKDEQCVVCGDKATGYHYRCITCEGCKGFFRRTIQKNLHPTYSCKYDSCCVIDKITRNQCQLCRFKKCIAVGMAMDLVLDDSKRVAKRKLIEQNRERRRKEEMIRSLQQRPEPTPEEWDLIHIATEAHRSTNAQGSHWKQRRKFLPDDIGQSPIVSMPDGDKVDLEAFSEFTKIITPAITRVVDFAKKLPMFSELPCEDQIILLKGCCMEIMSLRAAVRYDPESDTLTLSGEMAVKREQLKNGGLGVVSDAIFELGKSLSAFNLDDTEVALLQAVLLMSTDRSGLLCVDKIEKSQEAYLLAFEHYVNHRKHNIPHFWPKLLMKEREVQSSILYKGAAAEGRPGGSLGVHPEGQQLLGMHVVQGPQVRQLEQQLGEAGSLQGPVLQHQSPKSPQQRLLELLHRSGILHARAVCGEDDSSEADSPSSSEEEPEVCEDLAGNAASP
Sequence of Retinoic acid receptor RXR-alpha (Homo sapiens) (P19793 whole entry, looked up, the tested form may be a part): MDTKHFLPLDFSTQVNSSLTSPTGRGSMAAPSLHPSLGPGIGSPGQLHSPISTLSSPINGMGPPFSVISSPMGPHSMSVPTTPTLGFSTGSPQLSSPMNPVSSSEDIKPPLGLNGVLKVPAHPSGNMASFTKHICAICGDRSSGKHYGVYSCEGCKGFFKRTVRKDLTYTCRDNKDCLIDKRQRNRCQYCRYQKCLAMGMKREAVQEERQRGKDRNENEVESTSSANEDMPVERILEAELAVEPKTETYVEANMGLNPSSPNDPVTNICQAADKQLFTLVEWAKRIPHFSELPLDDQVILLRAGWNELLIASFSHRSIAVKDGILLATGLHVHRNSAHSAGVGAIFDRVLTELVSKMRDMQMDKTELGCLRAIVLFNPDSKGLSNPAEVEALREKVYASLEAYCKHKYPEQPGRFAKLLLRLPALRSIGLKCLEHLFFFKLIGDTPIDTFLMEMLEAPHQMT
Sequence of human Vitamin D Receptor (VDR), VDR (gene 7421) (P11473 whole entry, looked up, the tested form may be a part): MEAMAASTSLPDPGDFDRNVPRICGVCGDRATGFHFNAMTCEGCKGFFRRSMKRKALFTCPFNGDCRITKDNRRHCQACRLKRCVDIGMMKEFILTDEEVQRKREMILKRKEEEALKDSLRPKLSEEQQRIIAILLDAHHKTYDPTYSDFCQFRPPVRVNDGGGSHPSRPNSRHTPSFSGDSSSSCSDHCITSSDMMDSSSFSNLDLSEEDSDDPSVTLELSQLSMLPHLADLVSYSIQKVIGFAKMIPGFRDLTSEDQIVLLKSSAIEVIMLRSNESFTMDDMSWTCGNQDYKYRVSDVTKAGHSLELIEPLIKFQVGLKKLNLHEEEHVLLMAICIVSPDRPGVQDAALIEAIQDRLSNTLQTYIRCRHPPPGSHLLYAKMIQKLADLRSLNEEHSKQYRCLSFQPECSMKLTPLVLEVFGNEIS

`CNC(C)=O`: the compound was classed as inactive in [1], in [2], in assay [3], in assay [4], in assay [5] and in assay [6]. Moreover, the result in assay [7], in [8], in [9], in assay [10], in [11] and in assay [12] was inactive. Also, the result in assay [13], in [14], in assay [15] and in assay [16] was inactive.
`CCCCC(CC)C(=O)OCCOCCOCCOC(=O)C(CC)CCCC` (configuration not stated): the outcome in [17], in assay [4], in [5], in assay [6], in assay [7] and in [8] was inactive. In addition, the outcome in assay [9], in assay [10], in assay [11], in assay [12], in assay [13] and in assay [14] was inactive. The outcome in assay [15] and in assay [16] was inactive.
With `CCCCN1C(=O)[C@@H]([C@H](O)C2CCCCC2)NC(=O)C12CCN(Cc1ccc(Oc3ccc(C(=O)O)cc3)cc1)CC2`, the outcome in [4], in assay [5], in [7], in assay [8], in [10] and in assay [12] was inactive. Moreover, the outcome in assay [14] and in assay [15] was inactive. The concentration at half-maximal activity (AC50) (usually the concentration giving half of the maximal activity seen) in assay [6] is 32.1 µM (active); in assay [9], 27.3 µM (active); in [11], 39 µM (active); in assay [13] it was 23.6 µM (active); in [16], 20 µM (active).
On to `Cc1nc(-c2ccccn2)ncc1C(=O)Nn1cc(C)c2cc(F)ccc21`, for which the call in assay [2], in [3], in assay [4], in [5], in [7] and in assay [8] was inactive. Besides, the outcome in assay [18], in assay [10], in [11], in [12], in assay [13] and in assay [14] was inactive. For the same compound, the outcome in assay [15] and in assay [16] was inactive. Further, the AC50 in [6] and in assay [9] was 20 µM (active) in each case.
On to `NC(N)=O`, for which the compound was classed as inactive in [17], in assay [1], in [4], in assay [5], in [6] and in assay [7]. Further, the outcome in assay [8], in assay [9], in assay [10], in [11], in assay [12] and in assay [13] was inactive. The result in assay [14], in assay [15] and in assay [16] was inactive.
Take `O=S1(=O)CCCO1`: the compound was classed as inactive in assay [1], in assay [2], in [3], in assay [4], in assay [19] and in assay [5]. Besides, the outcome in assay [6], in assay [7], in assay [8], in assay [9], in [10] and in assay [11] was inactive. The outcome in [12], in assay [13], in [14], in assay [15] and in assay [16] was inactive.
Regarding `OCCNCCO`, the compound was classed as inactive in assay [17], in [3], in assay [4], in assay [19], in assay [5] and in [6]. Further, the result in [7], in [8], in assay [9], in [10], in assay [11] and in assay [12] was inactive. Also, the outcome in assay [13], in assay [14], in [15] and in assay [16] was inactive.
